In PubChem BioAssay (Tox21):
Values joined by “and” are separate entries in the source; they are usually repeats but may differ in a detail not shown here. Equal values may be shown once. More than one record can exist for a structure, and the calls need not agree. Active and inactive are the calls of the source. Entries that show only a call come without a potency. Calls follow the shape of the dose curve; as a rule, active = well fitted inhibition curve with a large enough effect in the repeat runs (not every such curve was filed as active); inconclusive = weak or mixed curves; inactive = flat fitted curve, though single readings scatter.

Target: Thyrotropin-releasing hormone receptor (Homo sapiens) (UniProt P34981)
Test: qHTS assay to identify small molecule antagonists of the thyrotropin-releasing hormone receptor (TRHR) signaling pathway (AID 1346877)
Settings: TRHR-HEK293, TRH-induced calcium fluorescence, antagonist mode; series mostly up to 51.3 µM
Source text: National Center for Advancing Translational Sciences [NCATS]
NIH Chemical Genomics Center [NCGC]
U.S. Environmental Protection Agency [EPA]
National Institutes of Environmental Health Sciences [NIEHS]
National Toxicology Program [NTP]
U.S. Food and Drug Administration [FDA]
Thyrotropin-releasing hormone (TRH) receptor (TRHR) is a G-protein-coupled receptor which binds the tripeptide thyrotropin releasing hormone. TRHR is found in the brain and, when bound by TRH, acts (through phospholipase C) to increase intracellular inositol trisphosphate. It plays a crucial role in the anterior pituitary where it controls the synthesis and secretion of thyroid stimulating hormone and prolactin. The TRHR-Hek293 assay is a cell-based assay, and it has the potential to screen G protein-coupled receptors. A compound/drug can either activate (agonist) or suppress (antagonist) GPCRs that can be monitored by levels of intracellular calcium. In this assay, the Tox21 10K compound library was screened to identify potential TRHR antagonists.
Tox21 Assay Protocol Summary:
The TRHR-Hek293 cells were dispensed at 1500cells/4uL/well in 1536-well black-clear bottom plates using a Multidrop dispenser. After the assay plates were incubated at a 37 C/5% CO2 incubator for 18 hours, 4 uL of Dye-Loading Solution was added to each well. The plates were incubated at 37 C for 2 hours. For agonist mode, 23 nL of compounds dissolved in DMSO, positive controls or DMSO only was transferred to the assay plate by a pin tool. The fluorescence intensity in the plates was measured using FDSS 7000EX kinetic plate reader for 3 min at 1 sec intervals. For antagonist mode, 23 nL of compounds dissolved in DMSO, positive controls or DMSO only was transferred to the assay plate by a pin tool. After 5 min incubation at room temperature, 1 uL of TRH was added on the top of the cell/compound mixtures to achieve a final agonist concentration of 1 nM. The fluorescence intensity in the plates was measured using FDSS 7000EX kinetic plate reader for 3 min at 1 sec intervals. Each test compound was measured at 15 concentrations and in triplicates.
Potency is read from the fitted curve at half-maximal effect.

Chain of Thyrotropin-releasing hormone receptor (Homo sapiens) (P34981 whole entry, looked up): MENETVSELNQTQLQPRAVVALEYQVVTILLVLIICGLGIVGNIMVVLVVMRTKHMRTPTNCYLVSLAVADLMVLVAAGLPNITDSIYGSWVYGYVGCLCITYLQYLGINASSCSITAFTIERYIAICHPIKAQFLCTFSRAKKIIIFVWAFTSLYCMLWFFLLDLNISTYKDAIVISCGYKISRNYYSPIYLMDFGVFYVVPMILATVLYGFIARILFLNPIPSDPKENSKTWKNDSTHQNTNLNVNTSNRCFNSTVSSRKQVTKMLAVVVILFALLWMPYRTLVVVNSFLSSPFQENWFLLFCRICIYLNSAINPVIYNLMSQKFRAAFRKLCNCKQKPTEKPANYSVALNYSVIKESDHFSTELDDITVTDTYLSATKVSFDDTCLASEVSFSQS

SMILES	Potency
CC(C(O)c1ccc(O)cc1)N1CCC(Cc2ccccc2)CC1 (stereo not given)	inactive
O=Nc1ccc(Nc2ccccc2)cc1	inactive
C/C=C/c1ccc(OCC)c(O)c1	inactive
CC(C)(C)NCC(O)COc1ccccc1OCC1CCCO1 (stereo not given)	inactive
CCCCCCC(O)CCCCCCCCCCC(=O)O (stereo not given)	inactive
CC(C)CCOCc1ccccc1	inactive
CC(=O)CC(=O)Nc1ccc2[nH]c(=O)[nH]c2c1	inactive
CCn1c2ccccc2c2cc(N)ccc21	inactive
CCCCC(CC)COC(=O)CC(C(=O)OCC(CC)CCCC)S(=O)(=O)O (stereo not given)	inactive
CCc1cc(C(C)(C)C)c(O)c(C(C)(C)C)c1	inactive
CO[Si](OC)(OC)c1ccccc1	inactive
Nc1cc(Cl)c(-c2cc(Cl)c(N)cc2Cl)cc1Cl	inactive
Cc1ccc(-c2cc(C(F)(F)F)nn2-c2ccc(S(N)(=O)=O)cc2)cc1	inactive
CC(C)CCCCCCc1ccc(O)cc1	inactive
c1cnc2cc3c(cc2n1)C1CNCC3C1	inactive
CCc1ccc(C(c2ccc(CC)cc2)C(Cl)Cl)cc1	inactive
CN1C(=O)c2ccc([N+](=O)[O-])cc2C1=O	inactive
Nc1nc(=S)c2[nH]cnc2[nH]1	inactive
CN(C)c1ccc(C(=C2C=CC(=[N+](C)C)C=C2)c2ccccc2)cc1	26.9 µM (active) and inactive
NC(=Nc1ccccc1)Nc1ccccc1	10.1 µM (active) and inactive

SMILES	Potency
CC(C)(C)c1cc(C(C)(C)C)c(O)c(C(C)(C)C)c1	inactive
CC1COc2c(N3CCN(C)CC3)c(F)cc3c(=O)c(C(=O)O)cn1c23 (stereo not given)	inactive
CCC(=O)/C=C/C1C(C)=CCCC1(C)C (stereo not given)	inactive
CCOC(=O)C(C)C(C)=O (stereo not given)	inactive
OCCN1CCNCC1	inactive
CCCCCCCCCCCCCC[P+](CCCC)(CCCC)CCCC	inactive
COc1nc(C)nc(Cl)c1NC1=NCCN1	inactive
CC(C)(C)NCC(O)c1cc(O)cc(O)c1 (stereo not given)	inactive
CC(C)C(=O)c1c(C(C)C)nn2ccccc12	inactive
Cc1cc(Cc2cc(C)cc(C(C)(C)C)c2O)c(O)c(C(C)(C)C)c1	inactive
O=C(O[C@@H]1Cc2c(O)cc(O)cc2O[C@@H]1c1cc(O)c(O)c(O)c1)c1cc(O)c(O)c(O)c1	inactive
CC(=O)CC(C)=O	inactive
CCC(C)(C)C(=O)O[C@H]1C[C@@H](C)C=C2C=C[C@H](C)[C@H](CC[C@@H]3C[C@@H](O)CC(=O)O3)[C@H]21	inactive
O=C(Nc1ccccc1SSc1ccccc1NC(=O)c1ccccc1)c1ccccc1	inactive
Oc1c(Cl)cc(Cl)c(Cl)c1Cc1c(O)c(Cl)cc(Cl)c1Cl	12 µM (active) and 26.9 µM (active)
CC(=O)OCCOCCOCCOC(C)=O	inactive
Cc1cc(OCCOCC[N+](C)(C)Cc2ccccc2)ccc1C(C)(C)CC(C)(C)C	inactive
CC1=CC(=O)c2ccccc2C1=O	inactive
O=C(Cl)c1cccc(C(=O)Cl)c1	inactive
Cc1cc(C(C)(C)C)c(O)c(C(C)(C)C)c1	inactive
